Results reported in PubChem BioAssay (NCATS).
Records with an inconclusive call do not appear. Where a call stands in place of a potency, no number is given. Active and inactive are the calls of the source. Calls come from the whole dose curve; as a rule, active = well fitted inhibition curve with a large enough effect; inconclusive = small, poorly fitted or top-dose-only effect; inactive = flat fitted curve, though single readings scatter.

Experiments:
Experiment in all cases: qHTS profiling for inhibitors of Plasmodium falciparum proliferation (AID 504749); note: nearly all actives have a fitted effect of over 60% in size
Conditions in all cases: P. falciparum in erythrocytes, SYBR Green DNA, 72 h; series mostly up to 28.7 µM
CP268 = tested on: CP268
How it was run: (§1)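 Readout was DNA-dye fluorescence from lysed cultures, ex 485/em 535 nm. Parasitized red cells had grown 72 h with compound; data scaled between 0.29 uM artemisinin and DMSO wells and corrected using vehicle-only plates.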

CP269 = tested on: CP269
How it was run: as §1

CP286 = tested on: CP286
How it was run: as §1

CP291 = tested on: CP291
How it was run: as §1

CP297 = tested on: CP297
How it was run: as §1

CP305 = tested on: CP305
How it was run: as §1

CP315 = tested on: CP315
How it was run: as §1

CP325 = tested on: CP325
How it was run: as §1

CP329 = tested on: CP329
How it was run: as §1

CP335 = tested on: CP335
How it was run: as §1

DFO2036 = tested on: DFO2036
How it was run: as §1

DIV14 = tested on: DIV14
How it was run: as §1

DIV17 = tested on: DIV17
How it was run: as §1

DIV30 = tested on: DIV30
How it was run: as §1

Dd2 = tested on: Dd2
How it was run: as §1

ECU = tested on: ECU
How it was run: as §1

FAB9 = tested on: FAB9
How it was run: as §1

GB4 = tested on: GB4
How it was run: as §1

HB3 = tested on: HB3
How it was run: as §1

ICS = tested on: ICS
How it was run: as §1
Potency is the fitted concentration of half-maximal effect.

Row | Compound | Potency (CP268) | Potency (CP269) | Potency (CP286) | Potency (CP291) | Potency (CP297) | Potency (CP305) | Potency (CP315) | Potency (CP325) | Potency (CP329) | Potency (CP335) | Potency (DFO2036) | Potency (DIV14) | Potency (DIV17) | Potency (DIV30) | Potency (Dd2) | Potency (ECU) | Potency (FAB9) | Potency (GB4) | Potency (HB3) | Potency (ICS)
1 | CC(C)NNC(=O)c1ccncc1 | inactive | inactive | inactive | inactive | inactive | inactive | inactive | inactive | inactive | inactive | 7.94 µM (active) | inactive | inactive | inactive | inactive | inactive | inactive | inactive | inactive | inactive
2 | O=C(O)CP(=O)(O)O | inactive | inactive | inactive | inactive | inactive | inactive | inactive | inactive | inactive | inactive | inactive | inactive | inactive | inactive | inactive | inactive | inactive | inactive | inactive | inactive
3 | CCCCOCCOCCOCc1cc2c(cc1CCC)OCO2 | inactive | inactive | inactive | inactive | inactive | inactive | inactive | inactive | inactive | inactive | inactive | inactive | inactive | inactive | inactive | inactive | inactive | inactive | inactive | inactive
4 | O=C(O)CN(CCOCCOCCN(CC(=O)O)CC(=O)O)CC(=O)O | inactive | inactive | inactive | inactive | inactive | inactive | inactive | inactive | inactive | inactive | inactive | inactive | inactive | inactive | inactive | inactive | inactive | inactive | inactive | inactive
5 | FC(F)(F)c1ccccc1-n1ccnc1 | inactive | inactive | inactive | inactive | inactive | inactive | inactive | inactive | inactive | inactive | inactive | inactive | inactive | inactive | inactive | inactive | inactive | inactive | inactive | inactive
6 | NC(=O)c1ncn([C@@H]2O[C@H](CO)[C@@H](O)[C@H]2O)c1O | inactive | inactive | inactive | inactive | inactive | inactive | inactive | inactive | inactive | inactive | inactive | inactive | inactive | inactive | inactive | inactive | inactive | inactive | inactive | inactive
7 | CCN(CC)CC(=O)Nc1c(C)cccc1C | inactive | inactive | inactive | inactive | inactive | inactive | inactive | inactive | inactive | inactive | inactive | inactive | inactive | inactive | inactive | inactive | inactive | inactive | inactive | inactive
8 | CCCCCN(CCCCC)C(=O)C(CCC(=O)O)NC(=O)c1ccc(Cl)c(Cl)c1 (configuration not stated) | inactive | inactive | inactive | inactive | inactive | inactive | inactive | inactive | inactive | inactive | inactive | inactive | inactive | inactive | inactive | inactive | inactive | inactive | inactive | inactive
9 | Cc1nnc(SCC2=C(C(=O)O)N3C(=O)[C@@H](NC(=O)Cn4cnnn4)[C@H]3SC2)s1 | inactive | inactive | inactive | inactive | inactive | inactive | inactive | inactive | inactive | inactive | inactive | inactive | inactive | inactive | inactive | inactive | inactive | inactive | inactive | inactive
10 | CCN1CCC[C@H]1CNC(=O)c1c(O)c(Cl)cc(Cl)c1OC | inactive | inactive | inactive | inactive | inactive | inactive | inactive | inactive | inactive | inactive | inactive | inactive | inactive | inactive | inactive | inactive | inactive | inactive | inactive | inactive
11 | Cc1nc2c([nH]1)c(=O)n(C)c(=O)n2Cc1ccco1 | inactive | inactive | inactive | inactive | inactive | inactive | inactive | inactive | inactive | inactive | inactive | inactive | inactive | inactive | inactive | inactive | inactive | inactive | inactive | inactive
12 | C[C@]12CCC(=O)C=C1CC[C@@H]1[C@@H]2CC[C@@]2(C)[C@H]1CC[C@]2(O)C(=O)CO | inactive | inactive | inactive | inactive | inactive | inactive | inactive | inactive | inactive | inactive | inactive | inactive | inactive | inactive | inactive | inactive | inactive | inactive | inactive | 
13 | COCC(=O)O[C@]1(CCN(C)CCCc2nc3ccccc3[nH]2)CCc2cc(F)ccc2[C@@H]1C(C)C | 5.36 µM (active) | 2.69 µM (active) | 1.58 µM (active) | 4.78 µM (active) | 0.849 µM (active) | 6.01 µM (active) | 6.75 µM (active) | 6.75 µM (active) | 4.78 µM (active) | 1.9 µM (active) | 1.26 µM (active) | 0.953 µM (active) | 0.601 µM (active) | 3.38 µM (active) | 0.224 µM (active) | 4.47 µM (active) | 10 µM (active) | 0.151 µM (active) | 7.94 µM (active) | 1.78 µM (active)
14 | CC(C(=O)O)c1ccc(CC2CCCC2=O)cc1 (configuration not stated) | inactive | inactive | inactive | inactive | inactive | inactive | inactive | inactive | inactive | inactive | inactive | inactive | inactive | inactive | inactive | inactive | inactive | inactive | inactive | inactive
15 | CC(=O)OCC1=C(C(=O)O)N2C(=O)[C@@H](NC(=O)Cc3cccs3)[C@H]2SC1 | inactive | inactive | inactive | inactive | inactive | inactive | inactive | inactive | inactive | inactive | inactive | inactive | inactive | inactive | inactive | inactive | inactive | inactive | inactive | inactive
16 | O=C1CC2(CCCC2)CC(=O)N1CCCCN1CCN(c2ncccn2)CC1 | inactive | inactive | inactive | inactive | inactive | inactive | inactive | inactive | inactive | inactive | inactive |  |  | inactive | inactive |  | inactive |  | inactive | inactive
17 | CC(=O)[C@]1(O)Cc2c(O)c3c(c(O)c2[C@@H](O[C@H]2C[C@H](N)[C@H](O)[C@H](C)O2)C1)C(=O)c1ccccc1C3=O | 9.53 µM (active) | 10.7 µM (active) | 1.41 µM (active) | 9.53 µM (active) |  | 8.49 µM (active) | 15.1 µM (active) |  | 10.7 µM (active) | 1.69 µM (active) | 3.55 µM (active) | 4.78 µM (active) | 4.78 µM (active) |  | 0.158 µM (active) | 7.94 µM (active) | 11.2 µM (active) | 4.78 µM (active) | 4.47 µM (active) | 1.78 µM (active)
18 | CN1CCN(C2=Nc3ccccc3Oc3ccc(Cl)cc32)CC1 | inactive | inactive | inactive | inactive | inactive | inactive | inactive | inactive | inactive | inactive | inactive | inactive | inactive | inactive | inactive | inactive | inactive |  | inactive | 
19 | COc1ccc(CN(CCN(C)C)c2ccccn2)cc1 | inactive | inactive | inactive | inactive |  | inactive | inactive | inactive | inactive |  | inactive |  |  |  |  | inactive | inactive | 6.01 µM (active) | inactive | inactive
20 | CN1CCN(CC(=O)N2c3ccccc3C(=O)Nc3cccnc32)CC1 | inactive | inactive | inactive | inactive |  | inactive | inactive | inactive | inactive | inactive | inactive | inactive | inactive | inactive | inactive | inactive | inactive | inactive | inactive | inactive
21 | COC(=O)C1=C(C)NC(C)=C(C(=O)OC(C)(C)CN(C)CCC(c2ccccc2)c2ccccc2)C1c1cccc([N+](=O)[O-])c1 (configuration not stated) | 7.57 µM (active) | 4.26 µM (active) | 2.51 µM (active) | 3.79 µM (active) | 3.79 µM (active) | 5.36 µM (active) | 4.26 µM (active) | 6.01 µM (active) | 3.79 µM (active) | 1.51 µM (active) | 3.55 µM (active) | 3.79 µM (active) | 3.38 µM (active) | 4.78 µM (active) | 2.24 µM (active) | 3.16 µM (active) |  | 2.13 µM (active) | 3.16 µM (active) | 2 µM (active)
22 | CCN(CC)CCCN(c1ccccc1)C1Cc2ccccc2C1 | 7.57 µM (active) | 10.7 µM (active) | 5.01 µM (active) | 7.57 µM (active) | 13.5 µM (active) | 6.75 µM (active) |  | 8.49 µM (active) | 12 µM (active) | 4.78 µM (active) | 5.01 µM (active) | 2.13 µM (active) | 4.26 µM (active) | 8.49 µM (active) | 3.98 µM (active) | 3.98 µM (active) | 5.62 µM (active) | 6.01 µM (active) | 11.2 µM (active) | 3.55 µM (active)
23 | CCO/C([O-])=N/c1c[n+](N2CCOCC2)no1 | inactive | inactive | inactive | inactive | inactive | inactive | inactive |  | inactive | inactive | inactive | inactive | inactive | inactive | inactive | inactive | inactive | inactive | inactive | inactive
24 | CN(C)CCOC(=O)COc1ccc(Cl)cc1 | inactive | inactive | inactive | inactive | inactive | inactive | inactive |  | inactive | inactive | inactive |  |  | inactive | inactive | inactive | inactive | inactive | inactive | inactive
25 | CCN(Cc1ccncc1)C(=O)C(CO)c1ccccc1 (configuration not stated) | inactive | inactive | inactive | inactive | inactive | inactive | inactive | inactive | inactive | inactive | inactive | inactive | inactive | inactive | inactive | inactive | inactive | inactive | inactive | inactive
26 | NCCCNCCSP(=O)(O)O | inactive | inactive | inactive | inactive | inactive | inactive | inactive | inactive | inactive | inactive | inactive | inactive | inactive | inactive | inactive | inactive | inactive | inactive | inactive | inactive
